By remaining activity is commonly meant the signal under treatment as a percentage of the control signal. What is called AC50 is the midpoint of the concentration-response curve, whichever way the signal moves.

Molecules are shown by their SMILES. “And” between values parts separate entries of the source, which are not always exact repeats. Equal values may be shown once. Records with an inconclusive call do not appear. The source made the active and inactive calls.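 Rule for the calls, unless noted: active = z-score of at least 1.8 in each of two replicates, scored against plate mean and spread of sample wells; inactive = the rest.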

The source of these data is PubChem BioAssay.

Assay [1] in a line: Wnt pathway potentiators raising nuclear beta-catenin – imaging, WNT3A-conditioned medium, mouse C2C12, NPC library, primary screen (AID 1117326; in the data active = nuclear beta-catenin stimulation mostly above about 4.2%, no sharp cut-off; inactive = mostly below about 10%). Particulars: stronger effect = higher value.
Assay [2] in a line: stimulators of insulin release from INS-1E, primary screen, cell-based, 5 mM glucose, NPC library (AID 1117329;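 active = compound raises insulin release from rat beta cells at 5 mM glucose, no numeric limit stated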). The note with it: rat INS-1E insulin secretion, at 10 µM, stronger effect = higher value.
The nature of assay [3]: growth inhibition of GSK3B-pretreated HCT116 cells – cell-based, CellTiter-Glo, 0.2 to 20 µM (AID 1117336;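 active = compounds lowering colon cancer cell viability after pretreatment blocking the GSK3B kinase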). The note with it: HCT116 viability after GSK3B inhibitor, at 20 µM, stronger effect = higher value. A general note: ATP-based viability assays read luminescence as a measure of living cells.
Assay [4] is described as follows: inhibition of endothelial tube formation, primary screen, imaging, VEGF stimulated, CD31 staining, tube area, NPC library (AID 1117340;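 active = compound that reduces growth-factor-driven endothelial tube area in a mixed cell culture, no cutoff stated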). The note with it: VEGF-stimulated ADSC/ECFC co-culture, at 10 µM, stronger effect = higher value.
Assay [5] in a line: GLP1 release stimulators, primary, NCI-H716, NPC library (AID 1117341;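 active = compound raises GLP1 secretion from the human gut endocrine cells, with no numeric limit stated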). Particulars: NCI-H716 cells, at 10 µM, stronger effect = higher value.
Assay [6] in a line: HCT116 colon cancer cell growth inhibition, primary screen, CellTiter-Glo luminescence, NPC library (AID 1117342;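 active = compounds that lower survival of HCT116 colon cancer cells in the luminescence readout, no numeric limit stated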). Particulars: at 20 µM (top of the series).
Assay [7] can be described thus: reduced SW480 viability measured with CellTiter-Glo, NPC library, primary (AID 1117343;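 active = compounds that lower viability of the colon cancer cells in the luminescence readout, with no numeric limit stated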). The note with it: CellTiter-Glo luminescence; at 20 µM (top of the series) unless noted.
Assay [8] is described as follows: NPC library primary testing for decreased DLD-1 cell viability via CellTiter-Glo (AID 1117346;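 active = compounds that lower survival of DLD-1 colon cancer cells in the luminescence readout, no cutoff given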). The note with it: DLD-1 viability, CellTiter-Glo luminescence; at 20 µM (top of the series).
Assay [9] deals with Aerobactin synthetase IucA (Klebsiella pneumoniae). Nature of the assay: inhibition of K. pneumoniae IucA enzyme – biochemical, Tocris library, absorbance (AID 1345561; call rule not given here;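 note: 100% = enzyme without compound and 0% = no enzyme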). Particulars: purified IucA enzyme assay, absorbance (OD) read-out; stronger effect = lower value;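 tested at 8 µM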.
A short description of assay [10]: viability loss with induced miR-34 in A549 – imaging, A549 dox-inducible miR-34, nuclei and caspase counts, primary screen (AID 1347080;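 active = compounds whose cell count with miR-34 switched on is under 0.7 times the count with it off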). The note with it: A549 miR-34 inducible, Hoechst nuclei count, 48 h.
Assay [11] can be described thus: MELAS cybrid and Rieske KO viability enhancers – cell-based, MELAS cybrids, Rieske KO mouse fibroblasts, CellTiter-Glo, primary screen (AID 1508586;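 active = mean z-score across replicates of 1.96 or higher in either the MELAS or the Rieske mutant cell line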;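 note: z relative to plate mean and SD of compound and empty wells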). Particulars: low glucose.
Assay [12] in a line: galactose survival enhancers in mitochondrial complex I cybrids – cell-based, galactose medium, ATP luminescence, primary screen (AID 1645843).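 Note: positive z means more ATP and so rescue of galactose-driven cybrid death.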 Particulars: complex I mutant cybrid cells, 72 h, stronger effect = higher value.
Assay [13] in a line: viability loss in pontine glioma line – cell-based, SU-DIPG-XIII, MIPE4.0, CellTiter-Glo, qHTS, dose response (AID 1347061; cut-off not given, nearly all actives have AC50 up to about 37 µM;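 note: cells exposed to compound for 48 hours before readout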). The note with it: CellTiter-Glo ATP luminescence.
Assay [14] can be described thus: viability loss in pontine glioma line – cell-based, SU-DIPG-IV, MIPE4.0, CellTiter-Glo, qHTS, dose response (AID 1347063; cut-off not given, nearly all actives have AC50 up to about 30 µM;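 note: compound exposure lasted 48 hours before the viability readout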). The note with it: CellTiter-Glo ATP luminescence.
Assay [15] can be described thus: growth inhibition of DIPG cells – cell-based, MIPE5.0 library, qHTS (AID 1347068; cut-off not given, nearly all actives have IC50 up to about 30 µM). Particulars: SU-DIPG-XXV viability.
Assay [16] addresses NAD(+) hydrolase SARM1 (Homo sapiens) (UniProt Q6SZW1). In words: blocking NAD cleavage by SARM1 SAM-TIR – cell lysate, NAD-Glo luminescence (AID 1508614;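 active = compound whose remaining NAD level is above about 45 nM, limit read from the data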;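 note: higher remaining NAD means stronger inhibition of SARM1 NADase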). The note with it: SAM-TIR HEK293T lysate NADase, at 1 µM, stronger effect = higher value.
[17] abbreviates: stronger effect = lower value, cell number ratio, induced over uninduced.
The mark [18] stands for this setting: measured here: relative caspase fold change +Dox/-Dox.
Setting [19] is: measured here: total cells with miR-34 induction, stronger effect = lower value.
The mark [20] stands for this setting: measured here: total cells without miR-34 induction.
The mark [21] stands for this setting: MELAS cybrid survival, CellTiter-Glo 48 h, stronger effect = higher value.
The mark [22] stands for this setting: Rieske KO mouse fibroblast survival, CellTiter-Glo 72 h.

Chain of NAD(+) hydrolase SARM1 (Homo sapiens) (Q6SZW1 whole entry, looked up): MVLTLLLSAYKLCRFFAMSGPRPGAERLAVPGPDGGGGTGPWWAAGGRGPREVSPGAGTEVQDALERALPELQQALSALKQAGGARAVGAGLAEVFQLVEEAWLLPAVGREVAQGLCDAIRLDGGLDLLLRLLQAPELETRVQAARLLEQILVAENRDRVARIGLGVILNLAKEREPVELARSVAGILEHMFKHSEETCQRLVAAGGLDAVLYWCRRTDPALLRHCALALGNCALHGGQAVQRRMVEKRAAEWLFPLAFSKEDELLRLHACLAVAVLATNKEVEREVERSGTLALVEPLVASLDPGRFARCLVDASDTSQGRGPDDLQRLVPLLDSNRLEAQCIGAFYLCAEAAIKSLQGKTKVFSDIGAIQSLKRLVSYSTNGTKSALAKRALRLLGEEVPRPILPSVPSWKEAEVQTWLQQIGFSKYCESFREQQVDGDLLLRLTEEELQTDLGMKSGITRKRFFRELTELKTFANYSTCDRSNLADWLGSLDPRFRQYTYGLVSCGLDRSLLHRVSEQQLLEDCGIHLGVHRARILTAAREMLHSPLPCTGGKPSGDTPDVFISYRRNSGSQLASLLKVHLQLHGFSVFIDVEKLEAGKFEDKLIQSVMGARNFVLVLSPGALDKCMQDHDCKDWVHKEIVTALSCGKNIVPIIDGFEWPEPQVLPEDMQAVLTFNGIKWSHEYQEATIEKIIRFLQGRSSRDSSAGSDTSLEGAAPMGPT

In the case of `Cc1ccc(=O)n(-c2ccccc2)c1`, the nuclear beta-catenin stimulation was 2.8% (inactive) in [1] (at 10 µM) and 0.6% in assay [1] (stimulation, at 2 µM). In [2], the insulin secretion stimulation is -1.2% (inactive). Also, in assay [3], the viability decrease is -0.3% (inactive). For the same compound, the tube area decrease in assay [4] was 13.3% (inactive). The GLP1 secretion stimulation in assay [5] was -2% (inactive). The inhibition of viability in [6] was -4.6% (inactive). Moreover, the figures for the viability decrease (inhibition) in assay [7] and in [8] were 39.2% (inactive) and 12.8% (inactive), respectively. For the same compound, in [9], the remaining activity was 120% (inactive). Moreover, the fold change in assay [10] (setting [17]) was 1.05 (inactive) and 0.91 (inactive) and 0.937 (inactive); in assay [10] (setting [18]), 1.33 and 1.82 and 0.797. The cell count was 11000 and 8480 and 9430 in assay [10] (setting [19]); 10500 and 9310 and 10100 in assay [10] (setting [20]). The z-score in assay [11] (setting [21]) was -0.113 (inactive); in [11] (setting [22]) it was -0.414; in assay [12] it was 0.38 (inactive) and -0.08 (inactive).
`Cn1ccc2cc3c(cc21)CCN3C(=O)Nc1cccnc1`: the nuclear beta-catenin stimulation is 0.8% (inactive) in assay [1] (at 10 µM) and -1.3% in [1] (stimulation, at 2 µM). In addition, the insulin secretion stimulation in [2] is -1.4% (inactive). The viability decrease in assay [3] was -4.4% (inactive). The tube area decrease in assay [4] is -4.4% (active). In addition, the GLP1 secretion stimulation in assay [5] is 0.1% (inactive). Further, the inhibition of viability in assay [6] is 24.2% (inactive). Besides, the viability decrease (inhibition) in [7] was 12.7% (inactive); in assay [8], -22.3% (inactive). Further, the remaining activity in assay [9] is 117% (inactive). Moreover, the half-maximal activity concentration (AC50) in assay [13] was 14.8 µM (active). The compound was called inactive in assay [14] and in [15]. For the same compound, the fold change in assay [10] (setting [17]) is 1.01 (inactive) and 0.974 (inactive); in [10] (setting [18]), 1.08 and 0.723. Also, the cell count is 11100 and 8340 in assay [10] (setting [19]); 11000 and 8560 in assay [10] (setting [20]). In [12], the z-score was 1.23 (inactive) and 0.545 (inactive).
Consider `CC#C[C@]1(O)CC[C@H]2[C@@H]3CCC4=CC(=O)CCC4=C3[C@@H](c3ccc(N(C)C)cc3)C[C@@]21C`, for which the nuclear beta-catenin stimulation is 9.1% (inactive) in assay [1] (at 10 µM) and 4% in assay [1] (stimulation, at 2 µM). Further, the insulin secretion stimulation in assay [2] was 1% (inactive). In addition, the viability decrease in [3] was 94.5% (active). In addition, the tube area decrease in [4] was 16.1% (inactive). The GLP1 secretion stimulation in [5] is -3.8% (inactive). Further, the inhibition of viability in assay [6] is 84.3% (active). The viability decrease (inhibition) was 102% (active) in [7] and 98.6% (active) in assay [8]. Besides, the remaining activity in assay [9] was 115% (inactive). The AC50 in assay [14] is 0.418 µM (active). The result in assay [15] was inactive. The z-score in assay [11] (setting [21]) was 1.08 (inactive) and 0.356 (inactive); in [11] (setting [22]), 0.475 and 1.05; in assay [12] it was 0.48 (inactive) and -0.34 (inactive) and 0.325 (inactive). For the same compound, the remaining NAD in [16] is 10 nM (inactive).
For the compound `O=C1c2ccccc2S(=O)(=O)N1CCCCN1CCN(c2ncccn2)CC1`, the nuclear beta-catenin stimulation is -1.2% (inactive) in assay [1] (at 10 µM) and 1.3% in assay [1] (stimulation, at 2 µM). Besides, the insulin secretion stimulation in [2] was 3.3% (inactive). The viability decrease in assay [3] is -7% (inactive). Also, in assay [4], the tube area decrease was 4.9% (inactive). Moreover, the GLP1 secretion stimulation in [5] is -1.9% (inactive). Moreover, the inhibition of viability in assay [6] is 7.2% (inactive). Besides, the viability decrease (inhibition) was -2.4% (active) in [7] and -2.8% (inactive) in assay [8]. The remaining activity in [9] is 111% (inactive). Besides, the figures for the fold change in assay [10] (setting [17]) and in [10] (setting [18]) were 0.855 (inactive) and 1.78, respectively. For the same compound, the cell count in assay [10] (setting [19]) is 8330; in assay [10] (setting [20]), 9750. Also, the z-score is -0.295 (inactive) in [11] (setting [21]), -0.0604 in assay [11] (setting [22]) and 0.135 (inactive) in assay [12].
With `CCC(CC)(CC(=O)Nc1cccc(/C=C/c2nc(C3CCC3)cs2)c1)C(=O)O`, the nuclear beta-catenin stimulation in assay [1] (at 10 µM) was 0% (inactive); in [1] (stimulation, at 2 µM), 0.1%. In addition, the insulin secretion stimulation in [2] was 1% (inactive). For the same compound, the viability decrease in assay [3] is 96.6% (active). In addition, the tube area decrease in assay [4] was 5.4% (inactive). Moreover, the GLP1 secretion stimulation in assay [5] is 1.7% (inactive). In addition, in assay [6], the inhibition of viability was 42.9% (inactive). For the same compound, the results for the viability decrease (inhibition) in [7] and in assay [8] were 41% (inactive) and 70.9% (active), respectively. Further, in assay [9], the remaining activity is 89.3% (inactive). Also, the fold change in assay [10] (setting [17]) is 0.829 (inactive); in [10] (setting [18]), 1.27. The results for the cell count in assay [10] (setting [19]) and in assay [10] (setting [20]) were 7300 and 8810, respectively. Besides, the z-score in assay [12] was 2.4 (active).
